Laboratory results as given in PubChem BioAssay AID686978 (National Center for Advancing Translational Sciences (NCATS), 2013).
About 64,000 (15%) of roughly 420,000 compounds were called active. Another 27% or so got no clear call; they are omitted. Not all results are given here. Unmarked numbers belong to inactive results. The call rests on the fitted dose curve; in most records, active means well fitted inhibition curve with a large enough effect; inconclusive means small, poorly fitted or top-dose-only effect; inactive means flat fitted curve, though single readings scatter.

Assay: qHTS for Inhibitors of human tyrosyl-DNA phosphodiesterase 1 (TDP1): qHTS in cells in absence of CPT; further: nearly all actives have a fitted effect of over 55% in size
Conditions: DT40 Tdp1-/- hTDP1 cells, no CPT, ATP luminescence, 48 h; activity change, negative = growth inhibition: at 46.2 µM (top of the series)
In short: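 Growth kinetics read by CellTiter-Glo luminescence after ≥48 hr at 37 °C. Cells: DT40 Tdp1-/- stably carrying human TDP1, 400 per well, compound exposure in the absence of CPT (DMSO vehicle).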
On the % scale 0 is the no-effect control and ±100 the full control effect; potency means the concentration at half of the fitted maximal effect.

SMILES	activity change, negative = growth inhibition [%]	Potency
CCCOC1CCCN(Cc2cn(C)nc2-c2ccccc2F)C1 (stereo unspecified)	-22.2	–
CCCN(CC(=O)Nc1ccc(C(N)=O)cc1)CC(=O)Nc1ccccc1C	-26.5	–
Cn1c2c(c(=O)n(C)c1=O)C(c1cccc(F)c1)C(C#N)=C(N)O2 (stereo unspecified)	0.646	–
Cc1cc(Cl)ccc1C(=O)C1CCCN(C(=O)c2nonc2C)C1 (stereo unspecified)	-26.4	–
COc1cc(-c2nnc(NC(=O)C3=COCCO3)o2)cc(OC)c1OC	5.88	–
CCCCN=C1N/C(=C\c2ccco2)C(=O)N1c1ccccc1	–	29.1 µM (active)
Cc1cccc(C)c1NC(=O)CNC(=O)Cc1ccc(Br)cc1	-15.9	–
COc1cccc(/C=C/C(=O)Nc2ccc3c(c2)OCCO3)c1	-13.1	–
CCCN(c1ccc(C(C)C)cc1)S(=O)(=O)c1c(C)[nH]c(=O)[nH]c1=O	-9.18	–
CC1=C(C)CC(C(=O)NC(C)CCc2ccccc2)C(C(=O)O)C1 (stereo unspecified)	-0.273	–
Cc1nn(CC(=O)NC2CCCCC2)c(=O)c2cccn12	7.78	–
Cc1ccc(F)cc1S(=O)(=O)Nc1cccc(C(=O)N2CCCC(C(N)=O)C2)c1 (stereo unspecified)	18.7	–
O=C(CN1CCN(C(=O)c2cccc(F)c2)CC1)Nc1ccccc1F	14.6	–
CCOC(=O)N1CCC(Nc2c(NCCCN3CCN(CC)CC3)c(=O)c2=O)CC1	-10.5	–
O=C(COc1ccccc1O)NC1CCCC1	-8.81	–
CSc1nnc2c(n1)OC(c1cn(C)c3ccccc13)N(C(C)=O)c1ccccc1-2 (stereo unspecified)	-3.8	–
Cc1ccc(O)c(NC(=O)CCS(=O)(=O)c2nc(-c3ccc4c(c3)OCO4)cc(C(F)(F)F)n2)c1	–	11.6 µM (active)
O=C(COC(=O)c1ccc(F)cc1F)Nc1ncccn1	2.59	–
CN(C(=O)COC(=O)c1nc(Cl)ccc1Cl)C1CCS(=O)(=O)C1 (stereo unspecified)	8.66	–
COc1ccc(Nc2ncc3c(n2)CCN(C(=O)OC(C)(C)C)C3)cc1	–	20.6 µM (active)
CCc1ccc(NS(=O)(=O)c2ccc3[nH]cc(C(=O)NCCc4cccc(C)c4)c(=O)c3c2)cc1	-25	–
CSCCC(NC(=O)COc1ccccc1)C(=O)Nc1ccc(C)cc1 (stereo unspecified)	-28.3	–
O=C(N1CCCC1)C12CC3CC(C1)CC(C(=O)N1CCCC1)(C3)C2	-19	–
Cc1[nH]nc(SCC(=O)NCC(C)C)c1[N+](=O)[O-]	-4.36	–
O=C(CO/N=C/c1ccccc1O)NNC(=O)c1ccccc1Cl	–	0.184 µM (active)
CC(C)c1cc(C(=O)O)on1	8.31	–

SMILES	activity change, negative = growth inhibition [%]	Potency
C(=C\c1ccccc1)/CSc1nnc(-c2cccnc2)n1Cc1ccco1	4.04	–
NNc1cccc(C=Cc2ccccc2)cc1=O	–	1.64 µM (active)
Cc1sc2ncnc(SCC(=O)Nc3ccc(CN4CCCC4)cc3)c2c1C	1.26	–
COc1cccc(NCCC(=O)c2cccc([N+](=O)[O-])c2)c1	–	14.6 µM (active)
O=C(NN=Cc1ccc([N+](=O)[O-])cc1)C1CC1	-13.3	–
CN(C)/C=C(/C(=O)c1ccc(Cl)cc1)S(=O)(=O)c1ccccc1	-7.39	–
COc1ccc(CCOC2OC(CO)C(OC(=O)/C=C/c3ccc(O)c(OC)c3)C(O[C@H]3O[C@@H](C)[C@H](O)[C@@H](O)[C@H]3O)C2O)cc1O (stereo partly specified)	-13.4	–
Cc1cccc(C)c1NC(=O)C(c1ccccc1)N1CC(=O)Nc2ccccc21 (stereo unspecified)	-13.2	–
COc1ccc(/C=C(/NC(=O)c2ccccc2)C(=O)Nc2cccc(C(=O)O)c2)cc1	4.78	–
CCc1c(Nc2ccccc2C)nc(N)[nH]c1=O	-8.5	–
CCCS(=O)(=O)Nc1c(C(=O)O)[nH]c2ccccc12	1.22	–
CS(=O)(=O)N(CC(=O)NCc1ccco1)c1ccc2c(c1)OCO2	-0.836	–
CC(=O)c1ccc(NC(=O)c2ccc(-n3cncn3)c([N+](=O)[O-])c2)cc1	-26.5	–
CC(C)CNS(=O)(=O)c1ccc(OCC(=O)Nc2ccc3c(c2)OCO3)c(Cl)c1	2.5	–
O=C(c1c(F)cccc1Cl)N1CCN(c2ccccn2)CC1	-13.2	–
Cc1ccccc1NC(=O)Nc1ccccc1N1CCCCC1	–	23.1 µM (active)
CC(C)c1cc(C(=O)N/N=C/C(Br)=C/c2ccccc2)n[nH]1	–	2.59 µM (active)
COc1cc(NC(=O)c2cncc(-c3ccc(C#N)cc3)c2)cc(C(=O)Nc2cccc(C(F)(F)F)c2)c1	–	10.3 µM (active)
CC(=O)c1ccc(NC(=O)c2sc3nc4n(c(=O)c3c2C)CCCCC4)cc1	–	13 µM (active)
O=C(CC1NCCNC1=O)Nc1cc(Cl)cc(Cl)c1 (stereo unspecified)	-2.46	–
Cc1cccc(C=CC(=O)c2ccc(Cl)cc2)c1	–	13 µM (active)
C/C(=N\c1nc2ccccc2n1C)c1cc(Cl)ccc1O	-18.9	–
Cc1cccc(N=C2NN=C(c3c[nH]c4ccccc34)CS2)c1	-13.4	–
CC(C)(C)OC(=O)N1CCC(C(=O)NNC(=O)c2ccc(Cl)cc2Cl)CC1	8.06	–
COc1ccc(C(C)=O)cc1CN1C(=O)NC2(CCCCC2C)C1=O (stereo unspecified)	2.75	–
